# Key:
# [1] = target: Glycogen synthase kinase-3 alpha (Homo sapiens) (UniProt P49840); settings: at 0.1 µM
# [2] = target: Glycogen synthase kinase-3 alpha (Homo sapiens) (UniProt P49840); settings: at 1 µM
# [3] = target: Glycogen synthase kinase-3 beta (Homo sapiens) (UniProt P49841); settings: at 0.1 µM
# [4] = target: Glycogen synthase kinase-3 beta (Homo sapiens) (UniProt P49841); settings: at 1 µM
# [5] = target: Homeodomain-interacting protein kinase 1 (Homo sapiens) (UniProt Q86Z02); settings: at 0.1 µM
# [6] = target: Homeodomain-interacting protein kinase 1 (Homo sapiens) (UniProt Q86Z02); settings: at 1 µM
# [7] = target: Homeodomain-interacting protein kinase 4 (Homo sapiens) (UniProt Q8NE63); settings: at 0.1 µM
# [8] = target: Homeodomain-interacting protein kinase 4 (Homo sapiens) (UniProt Q8NE63); settings: at 1 µM
# [9] = target: Mitogen-activated protein kinase 9 (Homo sapiens) (UniProt P45984); settings: at 0.1 µM
# Chain of Mitogen-activated protein kinase 9 (Homo sapiens) (P45984 whole entry, looked up): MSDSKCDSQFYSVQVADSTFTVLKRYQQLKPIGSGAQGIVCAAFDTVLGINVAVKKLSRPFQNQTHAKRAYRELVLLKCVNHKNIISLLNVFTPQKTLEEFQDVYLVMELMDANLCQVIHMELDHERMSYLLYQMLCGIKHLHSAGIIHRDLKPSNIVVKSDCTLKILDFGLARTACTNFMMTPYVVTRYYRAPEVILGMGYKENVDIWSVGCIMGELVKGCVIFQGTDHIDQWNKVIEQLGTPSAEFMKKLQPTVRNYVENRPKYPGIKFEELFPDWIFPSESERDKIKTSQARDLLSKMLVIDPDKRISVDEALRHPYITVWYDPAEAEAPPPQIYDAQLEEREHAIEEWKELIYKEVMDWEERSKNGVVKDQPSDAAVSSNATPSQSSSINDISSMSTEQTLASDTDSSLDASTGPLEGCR
# [10] = target: Mitogen-activated protein kinase 9 (Homo sapiens) (UniProt P45984); settings: at 1 µM
# [11] = target: Mitogen-activated protein kinase 1 (Homo sapiens) (UniProt P28482); settings: at 0.1 µM
# [12] = target: Mitogen-activated protein kinase 1 (Homo sapiens) (UniProt P28482); settings: at 1 µM
# [13] = target: Mitogen-activated protein kinase 3 (Homo sapiens) (UniProt P27361); settings: at 0.1 µM
# Chain of Mitogen-activated protein kinase 3 (Homo sapiens) (P27361 whole entry): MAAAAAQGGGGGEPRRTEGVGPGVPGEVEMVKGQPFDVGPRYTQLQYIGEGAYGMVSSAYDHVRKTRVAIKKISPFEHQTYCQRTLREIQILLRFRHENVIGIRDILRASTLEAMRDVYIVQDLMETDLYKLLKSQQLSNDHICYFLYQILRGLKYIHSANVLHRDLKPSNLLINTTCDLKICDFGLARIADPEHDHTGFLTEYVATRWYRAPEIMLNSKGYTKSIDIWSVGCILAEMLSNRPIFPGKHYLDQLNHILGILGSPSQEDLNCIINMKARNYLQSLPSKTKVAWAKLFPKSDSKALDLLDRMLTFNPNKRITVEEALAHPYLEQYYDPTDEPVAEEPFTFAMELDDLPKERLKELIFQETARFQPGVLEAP
# [14] = target: Mitogen-activated protein kinase 3 (Homo sapiens) (UniProt P27361); settings: at 1 µM
# [15] = target: SRSF protein kinase 3 (Homo sapiens) (UniProt Q9UPE1); settings: at 0.1 µM
# [16] = target: SRSF protein kinase 3 (Homo sapiens) (UniProt Q9UPE1); settings: at 1 µM
# [17] = target: Mitogen-activated protein kinase 14 (Homo sapiens) (UniProt Q16539); settings: at 0.1 µM
# [18] = target: Mitogen-activated protein kinase 14 (Homo sapiens) (UniProt Q16539); settings: at 1 µM
# [19] = target: Mitogen-activated protein kinase 11 (Homo sapiens) (UniProt Q15759); settings: at 0.1 µM
# [20] = target: Mitogen-activated protein kinase 11 (Homo sapiens) (UniProt Q15759); settings: at 1 µM
# [21] = target: Mitogen-activated protein kinase 13 (Homo sapiens) (UniProt O15264); settings: at 0.1 µM
# [22] = target: Mitogen-activated protein kinase 13 (Homo sapiens) (UniProt O15264); settings: at 1 µM
# [23] = target: Mitogen-activated protein kinase 12 (Homo sapiens) (UniProt P53778); settings: at 0.1 µM
# [24] = target: Mitogen-activated protein kinase 12 (Homo sapiens) (UniProt P53778); settings: at 1 µM
# [25] = target: SRSF protein kinase 1 (Homo sapiens) (UniProt Q96SB4); settings: at 0.1 µM
# [26] = target: SRSF protein kinase 1 (Homo sapiens) (UniProt Q96SB4); settings: at 1 µM
# [27] = target: Phosphatidylinositol 4,5-bisphosphate 3-kinase catalytic subunit alpha isoform (Homo sapiens) (UniProt P42336); settings: at 0.1 µM
# Chain of Phosphatidylinositol 4,5-bisphosphate 3-kinase catalytic subunit alpha isoform (Homo sapiens) (P42336 whole entry, canonical isoform): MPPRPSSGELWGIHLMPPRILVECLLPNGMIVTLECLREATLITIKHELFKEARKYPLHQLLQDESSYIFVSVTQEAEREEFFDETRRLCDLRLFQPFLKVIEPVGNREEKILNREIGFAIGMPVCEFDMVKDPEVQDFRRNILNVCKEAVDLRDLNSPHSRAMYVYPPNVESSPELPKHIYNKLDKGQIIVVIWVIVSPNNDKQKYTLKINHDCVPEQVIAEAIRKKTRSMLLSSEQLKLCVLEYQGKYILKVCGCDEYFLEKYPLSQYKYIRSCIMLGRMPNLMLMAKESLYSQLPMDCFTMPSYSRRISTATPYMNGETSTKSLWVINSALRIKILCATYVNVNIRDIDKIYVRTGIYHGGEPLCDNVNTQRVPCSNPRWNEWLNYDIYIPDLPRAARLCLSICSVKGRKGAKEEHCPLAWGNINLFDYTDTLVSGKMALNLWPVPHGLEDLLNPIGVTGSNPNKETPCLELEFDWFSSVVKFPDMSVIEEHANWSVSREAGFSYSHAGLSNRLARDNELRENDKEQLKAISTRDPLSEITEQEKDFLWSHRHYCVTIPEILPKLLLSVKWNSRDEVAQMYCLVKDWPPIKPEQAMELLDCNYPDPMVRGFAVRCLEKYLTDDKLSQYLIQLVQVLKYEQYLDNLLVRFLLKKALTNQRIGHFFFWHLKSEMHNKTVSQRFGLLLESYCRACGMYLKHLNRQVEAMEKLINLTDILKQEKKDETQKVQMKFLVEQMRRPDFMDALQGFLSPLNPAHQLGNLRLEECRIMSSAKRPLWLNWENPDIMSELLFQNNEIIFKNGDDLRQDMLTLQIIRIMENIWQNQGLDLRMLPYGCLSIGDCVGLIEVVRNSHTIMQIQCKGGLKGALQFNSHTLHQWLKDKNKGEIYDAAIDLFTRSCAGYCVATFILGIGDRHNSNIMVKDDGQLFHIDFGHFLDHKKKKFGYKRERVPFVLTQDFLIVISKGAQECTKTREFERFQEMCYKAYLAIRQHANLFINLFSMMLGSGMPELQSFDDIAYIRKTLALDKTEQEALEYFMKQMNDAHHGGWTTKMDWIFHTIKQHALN
# [28] = target: Phosphatidylinositol 4,5-bisphosphate 3-kinase catalytic subunit alpha isoform (Homo sapiens) (UniProt P42336); settings: at 1 µM
# [29] = target: Phosphatidylinositol 4,5-bisphosphate 3-kinase catalytic subunit delta isoform (Homo sapiens) (UniProt O00329); settings: at 0.1 µM
# [30] = target: Phosphatidylinositol 4,5-bisphosphate 3-kinase catalytic subunit delta isoform (Homo sapiens) (UniProt O00329); settings: at 1 µM
# [31] = target: Phosphatidylinositol 4-kinase beta (Homo sapiens) (UniProt Q9UBF8); settings: at 0.1 µM
# [32] = target: Phosphatidylinositol 4-kinase beta (Homo sapiens) (UniProt Q9UBF8); settings: at 1 µM
# [33] = target: Sphingosine kinase 1 (Homo sapiens) (UniProt Q9NYA1); settings: at 0.1 µM
# Chain of Sphingosine kinase 1 (Homo sapiens) (Q9NYA1 whole entry): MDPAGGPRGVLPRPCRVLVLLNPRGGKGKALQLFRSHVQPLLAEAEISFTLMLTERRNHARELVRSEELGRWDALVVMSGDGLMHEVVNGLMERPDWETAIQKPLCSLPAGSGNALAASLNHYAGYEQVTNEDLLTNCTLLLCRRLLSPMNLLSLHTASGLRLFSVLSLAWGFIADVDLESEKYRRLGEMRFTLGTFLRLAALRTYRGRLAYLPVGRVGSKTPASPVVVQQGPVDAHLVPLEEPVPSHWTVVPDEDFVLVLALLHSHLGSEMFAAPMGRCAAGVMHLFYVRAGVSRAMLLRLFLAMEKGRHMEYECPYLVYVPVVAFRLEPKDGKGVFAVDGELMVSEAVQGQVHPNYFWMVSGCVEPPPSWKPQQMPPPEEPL
# [34] = target: Sphingosine kinase 1 (Homo sapiens) (UniProt Q9NYA1); settings: at 1 µM
# [35] = target: Sphingosine kinase 2 (Homo sapiens) (UniProt Q9NRA0); settings: at 0.1 µM
# [36] = target: Sphingosine kinase 2 (Homo sapiens) (UniProt Q9NRA0); settings: at 1 µM
# [37] = target: Casein kinase II subunit alpha (Homo sapiens) (UniProt P68400); settings: at 0.1 µM
# Chain of Casein kinase II subunit alpha (Homo sapiens) (P68400 whole entry, looked up): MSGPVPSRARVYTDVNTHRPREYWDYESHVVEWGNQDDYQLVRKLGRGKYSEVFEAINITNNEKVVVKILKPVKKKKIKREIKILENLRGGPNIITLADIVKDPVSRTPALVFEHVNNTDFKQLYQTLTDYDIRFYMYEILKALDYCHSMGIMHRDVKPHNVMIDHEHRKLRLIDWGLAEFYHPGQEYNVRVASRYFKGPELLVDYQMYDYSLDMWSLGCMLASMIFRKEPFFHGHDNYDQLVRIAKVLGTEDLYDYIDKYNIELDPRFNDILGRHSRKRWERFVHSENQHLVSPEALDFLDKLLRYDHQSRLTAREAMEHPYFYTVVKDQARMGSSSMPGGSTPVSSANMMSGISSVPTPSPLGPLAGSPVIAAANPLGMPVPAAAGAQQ
# [38] = target: Casein kinase II subunit alpha (Homo sapiens) (UniProt P68400); settings: at 1 µM
# [39] = target: Inhibitor of nuclear factor kappa-B kinase subunit alpha (Homo sapiens) (UniProt O15111); settings: at 0.1 µM
# [40] = target: Inhibitor of nuclear factor kappa-B kinase subunit alpha (Homo sapiens) (UniProt O15111); settings: at 1 µM
# [41] = target: Inhibitor of nuclear factor kappa-B kinase subunit beta (Homo sapiens) (UniProt O14920); settings: at 0.1 µM
# [42] = target: Inhibitor of nuclear factor kappa-B kinase subunit beta (Homo sapiens) (UniProt O14920); settings: at 1 µM
# [43] = target: Inhibitor of nuclear factor kappa-B kinase subunit epsilon (Homo sapiens) (UniProt Q14164); settings: at 0.1 µM
# Chain of Inhibitor of nuclear factor kappa-B kinase subunit epsilon (Homo sapiens) (Q14164 whole entry): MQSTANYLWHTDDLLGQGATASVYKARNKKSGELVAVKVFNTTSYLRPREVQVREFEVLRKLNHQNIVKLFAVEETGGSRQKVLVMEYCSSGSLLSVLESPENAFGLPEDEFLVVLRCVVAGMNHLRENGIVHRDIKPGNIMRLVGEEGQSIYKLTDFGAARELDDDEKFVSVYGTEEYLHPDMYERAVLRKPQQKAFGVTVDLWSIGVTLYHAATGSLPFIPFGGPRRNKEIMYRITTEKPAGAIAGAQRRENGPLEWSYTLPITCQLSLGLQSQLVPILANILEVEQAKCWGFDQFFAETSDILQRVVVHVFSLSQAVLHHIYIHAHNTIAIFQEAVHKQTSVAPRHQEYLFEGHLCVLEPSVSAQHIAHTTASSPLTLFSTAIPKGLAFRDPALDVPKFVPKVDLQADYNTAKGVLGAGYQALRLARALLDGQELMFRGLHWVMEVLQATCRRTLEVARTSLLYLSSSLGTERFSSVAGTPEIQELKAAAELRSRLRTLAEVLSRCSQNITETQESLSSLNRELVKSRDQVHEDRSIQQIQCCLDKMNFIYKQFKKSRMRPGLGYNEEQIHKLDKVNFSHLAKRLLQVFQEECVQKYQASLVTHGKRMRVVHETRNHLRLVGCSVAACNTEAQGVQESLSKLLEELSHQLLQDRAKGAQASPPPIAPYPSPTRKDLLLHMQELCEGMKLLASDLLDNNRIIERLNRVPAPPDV
# [44] = target: Inhibitor of nuclear factor kappa-B kinase subunit epsilon (Homo sapiens) (UniProt Q14164); settings: at 1 µM
# [45] = target: Serine/threonine-protein kinase Nek1 (Homo sapiens) (UniProt Q96PY6); settings: at 0.1 µM
# [46] = target: Serine/threonine-protein kinase Nek1 (Homo sapiens) (UniProt Q96PY6); settings: at 1 µM
# [47] = target: Serine/threonine-protein kinase Nek2 (Homo sapiens) (UniProt P51955); settings: at 0.1 µM
# [48] = target: Serine/threonine-protein kinase Nek2 (Homo sapiens) (UniProt P51955); settings: at 1 µM
# [49] = target: Serine/threonine-protein kinase Nek6 (Homo sapiens) (UniProt Q9HC98); settings: at 0.1 µM
# [50] = target: Serine/threonine-protein kinase Nek6 (Homo sapiens) (UniProt Q9HC98); settings: at 1 µM
# [51] = target: Serine/threonine-protein kinase Nek7 (Homo sapiens) (UniProt Q8TDX7); settings: at 0.1 µM
# Chain of Serine/threonine-protein kinase Nek7 (Homo sapiens) (Q8TDX7 whole entry, looked up): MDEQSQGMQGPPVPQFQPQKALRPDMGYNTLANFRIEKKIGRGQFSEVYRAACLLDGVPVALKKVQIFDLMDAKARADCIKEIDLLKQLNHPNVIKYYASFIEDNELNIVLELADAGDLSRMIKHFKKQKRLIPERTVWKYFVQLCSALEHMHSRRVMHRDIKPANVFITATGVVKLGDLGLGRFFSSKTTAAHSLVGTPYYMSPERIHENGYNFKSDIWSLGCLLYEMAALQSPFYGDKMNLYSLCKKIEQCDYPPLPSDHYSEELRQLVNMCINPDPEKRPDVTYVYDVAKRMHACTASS
# [52] = target: Serine/threonine-protein kinase Nek7 (Homo sapiens) (UniProt Q8TDX7); settings: at 1 µM
# [53] = target: Serine/threonine-protein kinase Nek9 (Homo sapiens) (UniProt Q8TD19); settings: at 0.1 µM
# [54] = target: Serine/threonine-protein kinase Nek9 (Homo sapiens) (UniProt Q8TD19); settings: at 1 µM
# [55] = target: Serine/threonine-protein kinase PLK1 (Homo sapiens) (UniProt P53350); settings: at 0.1 µM
# Chain of Serine/threonine-protein kinase PLK1 (Homo sapiens) (P53350 whole entry): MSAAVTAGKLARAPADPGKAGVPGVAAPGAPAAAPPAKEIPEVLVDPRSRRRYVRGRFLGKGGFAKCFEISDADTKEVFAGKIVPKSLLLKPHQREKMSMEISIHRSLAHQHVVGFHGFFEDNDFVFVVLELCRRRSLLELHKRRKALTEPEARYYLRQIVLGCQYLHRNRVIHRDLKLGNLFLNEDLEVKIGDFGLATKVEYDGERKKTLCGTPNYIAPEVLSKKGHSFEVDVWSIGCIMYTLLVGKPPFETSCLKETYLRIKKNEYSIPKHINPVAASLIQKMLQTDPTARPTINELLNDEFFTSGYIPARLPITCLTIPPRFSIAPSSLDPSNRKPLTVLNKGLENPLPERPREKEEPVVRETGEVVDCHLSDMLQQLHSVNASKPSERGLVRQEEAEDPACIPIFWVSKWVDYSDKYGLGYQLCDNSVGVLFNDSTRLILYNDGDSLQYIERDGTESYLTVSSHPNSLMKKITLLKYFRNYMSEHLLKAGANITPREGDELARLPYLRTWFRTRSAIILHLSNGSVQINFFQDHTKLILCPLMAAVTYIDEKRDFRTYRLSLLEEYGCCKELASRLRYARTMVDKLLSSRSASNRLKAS
# [56] = target: Serine/threonine-protein kinase PLK1 (Homo sapiens) (UniProt P53350); settings: at 1 µM
# Chain of Glycogen synthase kinase-3 alpha (Homo sapiens) (P49840 2-483 limits assumed): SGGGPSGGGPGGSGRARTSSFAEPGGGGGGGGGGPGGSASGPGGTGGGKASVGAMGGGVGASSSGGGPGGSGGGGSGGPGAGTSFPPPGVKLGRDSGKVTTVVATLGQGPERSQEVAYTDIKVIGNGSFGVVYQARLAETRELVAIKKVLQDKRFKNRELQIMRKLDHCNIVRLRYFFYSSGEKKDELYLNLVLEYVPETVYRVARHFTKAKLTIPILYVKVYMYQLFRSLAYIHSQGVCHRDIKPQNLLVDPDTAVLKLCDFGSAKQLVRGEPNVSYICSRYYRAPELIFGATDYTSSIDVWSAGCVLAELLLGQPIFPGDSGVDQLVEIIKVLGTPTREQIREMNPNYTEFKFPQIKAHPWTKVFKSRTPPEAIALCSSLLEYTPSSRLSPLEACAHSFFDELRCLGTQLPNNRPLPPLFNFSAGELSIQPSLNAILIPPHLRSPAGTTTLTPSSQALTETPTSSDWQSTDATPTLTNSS
smiles,measurement,setting,value
CNC(=O)Oc1cc(C)c(/C=C/c2cncc(C(=O)NC)c2)c(C)c1,inhibition,[1],1.71%
same,inhibition,[2],5.29%
same,inhibition,[3],1.23%
same,inhibition,[4],4.75%
same,inhibition,[5],-0.37%
same,inhibition,[6],1.2%
same,inhibition,[7],0.96%
same,inhibition,[8],3.81%
same,inhibition,[9],3.14%
same,inhibition,[10],2.28%
same,inhibition,[11],1.83%
same,inhibition,[12],2.04%
same,inhibition,[13],3.1%
same,inhibition,[14],2.72%
same,inhibition,[15],1.79%
same,inhibition,[16],1.43%
same,inhibition,[17],3.47%
same,inhibition,[18],3.16%
same,inhibition,[19],1.39%
same,inhibition,[20],2.35%
same,inhibition,[21],0.06%
same,inhibition,[22],2.61%
same,inhibition,[23],0.49%
same,inhibition,[24],1.7%
same,inhibition,[25],-1.34%
same,inhibition,[26],-4.31%
same,inhibition,[27],2.83%
same,inhibition,[28],2.08%
same,inhibition,[29],1.65%
same,inhibition,[30],0.21%
same,inhibition,[31],5.69%
same,inhibition,[32],3.41%
same,inhibition,[33],2.31%
same,inhibition,[34],0.63%
same,inhibition,[35],0.57%
same,inhibition,[36],19.7%
same,inhibition,[37],1.53%
same,inhibition,[38],0.66%
same,inhibition,[39],0.51%
same,inhibition,[40],-0.7%
same,inhibition,[41],3.06%
same,inhibition,[42],1.89%
same,inhibition,[43],2.27%
same,inhibition,[44],0.9%
same,inhibition,[45],2.1%
same,inhibition,[46],1.49%
same,inhibition,[47],2.52%
same,inhibition,[48],4.05%
same,inhibition,[49],-0.26%
same,inhibition,[50],1.16%
same,inhibition,[51],2.46%
same,inhibition,[52],2.99%
same,inhibition,[53],6.95%
same,inhibition,[54],4.01%
same,inhibition,[55],3.92%
same,inhibition,[56],2.75%

# From ChEMBL document CHEMBL1961873, “Compounds: GSK PKIS; Assays: Nanosyn kinase panel” (2012)
